Reference: PubChem BioAssay AID1159580 (chemical genetic matrix, 2015)
About 2,000 (36%) of roughly 5,500 compounds were called active. Another 18% or so got no clear call; they are omitted. No stated cut-off is given here; in the data, active means normalized growth mostly below about 0.91 (no sharp cut-off); inconclusive means no clear call, values can overlap the other calls; inactive means mostly above about 0.92. This is one part of the list.

Test: chemical genetic growth profiling, strain panel (AID 1159580);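 further: tested at 20 µM; growth read once vehicle control cultures reached saturation at 30 °C; 1 = growth at the plate median or of vehicle wells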
Conditions: growth OD

Measured: normalized growth

C#CCCCCCCCCCCCC(=O)CC(O)COC(C)=O (centres undefined)
inactive: S. cerevisiae deletion strains, locus YJR043C, strain POL32, stronger effect = lower value 0.865 | S. cerevisiae deletion strains, locus YKL009W, strain mrt4, stronger effect = lower value 0.901 | S. cerevisiae deletion strains, locus YKL068W, stronger effect = lower value 0.977 | S. cerevisiae deletion strains, locus YKL085W, strain MDH1 (second series), stronger effect = lower value 0.958 | S. cerevisiae deletion strains, locus YKL085W, strain MDH1, stronger effect = lower value 0.958 | S. cerevisiae deletion strains, locus YKL160W, strain elf1, stronger effect = lower value 0.969 | S. cerevisiae deletion strains, locus YKR026C, strain gcn3, stronger effect = lower value 0.991 | S. cerevisiae deletion strains, locus YKR091W, strain srl3, stronger effect = lower value 0.988 | S. cerevisiae deletion strains, locus YLL001W, strain dnm1, stronger effect = lower value 1 | S. cerevisiae deletion strains, locus YLL026W, stronger effect = lower value 0.995 | S. cerevisiae deletion strains, locus YLL041C, strain sdh2, stronger effect = lower value 0.989 | S. cerevisiae deletion strains, locus YLR027C, strain aat2, stronger effect = lower value 0.994 | S. cerevisiae deletion strains, locus YLR039C, strain RIC1, stronger effect = lower value 0.688 | S. cerevisiae deletion strains, locus YLR102C, strain apc9, stronger effect = lower value 0.97 | S. cerevisiae deletion strains, locus YLR221C, strain rsa3, stronger effect = lower value 0.935 | S. cerevisiae deletion strains, locus YLR258W, strain gsy2, stronger effect = lower value 0.972 | S. cerevisiae deletion strains, locus YLR262C, strain YPT6, stronger effect = lower value 0.655 | S. cerevisiae deletion strains, locus YLR342W, strain FKS1 (second series), stronger effect = lower value 0.794 | S. cerevisiae deletion strains, locus YLR342W, strain FKS1, stronger effect = lower value 0.953 | S. cerevisiae deletion strains, locus YLR357W, strain rsc2, stronger effect = lower value 1.01 | S. cerevisiae deletion strains, locus YLR370C, strain arc18, stronger effect = lower value 0.978 | S. cerevisiae deletion strains, locus YLR371W, strain rom2, stronger effect = lower value 0.964 | S. cerevisiae deletion strains, locus YLR384C, strain iki3, stronger effect = lower value 0.996 | S. cerevisiae deletion strains, locus YML016C, strain PPZ1, stronger effect = lower value 0.994 | S. cerevisiae deletion strains, locus YML120C, strain ndi1, stronger effect = lower value 0.986 | S. cerevisiae deletion strains, locus YML124C, strain tub3, stronger effect = lower value 0.974 | S. cerevisiae deletion strains, locus YMR058W, strain fet3, stronger effect = lower value 0.97 | S. cerevisiae deletion strains, locus YMR078C, strain ctf18, stronger effect = lower value 0.961 | S. cerevisiae deletion strains, locus YMR125W, strain sto1, stronger effect = lower value 0.979 | S. cerevisiae deletion strains, locus YMR129W, stronger effect = lower value 0.999 | S. cerevisiae deletion strains, locus YMR205C, strain PFK2, stronger effect = lower value 0.893 | S. cerevisiae deletion strains, locus YMR231W, strain pep5, stronger effect = lower value 0.957 | S. cerevisiae deletion strains, locus YMR307W, strain GAS1, stronger effect = lower value 0.99 | S. cerevisiae deletion strains, locus YNL128W, strain TEP1, stronger effect = lower value 0.872 | S. cerevisiae deletion strains, locus YNL209W, strain ssb2, stronger effect = lower value 0.981 | S. cerevisiae deletion strains, locus YNL248C, strain rpa49, stronger effect = lower value 0.973 | S. cerevisiae deletion strains, locus YNL250W, strain rad50, stronger effect = lower value 0.989 | S. cerevisiae deletion strains, locus YNL271C, strain bni1, stronger effect = lower value 0.965 | S. cerevisiae deletion strains, locus YNL322C, strain KRE1 (second series), stronger effect = lower value 0.985 | S. cerevisiae deletion strains, locus YNL322C, strain KRE1, stronger effect = lower value 0.971 | S. cerevisiae deletion strains, locus YNR049C, strain mso1, stronger effect = lower value 0.982 | S. cerevisiae deletion strains, locus YNR052C, strain pop2, stronger effect = lower value 0.931 | S. cerevisiae deletion strains, locus YOL006C, strain TOP1, stronger effect = lower value 0.637 | S. cerevisiae deletion strains, locus YOL012C, strain htz1 0.999 | S. cerevisiae deletion strains, locus YOR001W, strain rrp6, stronger effect = lower value 0.966 | S. cerevisiae deletion strains, locus YOR069W, strain VPS5, stronger effect = lower value 0.978 | S. cerevisiae deletion strains, locus YOR070C, strain gyp1, stronger effect = lower value 0.964 | S. cerevisiae deletion strains, locus YOR080W, strain dia2, stronger effect = lower value 0.977 | S. cerevisiae deletion strains, locus YOR083W, strain WHI5, stronger effect = lower value 0.967 | S. cerevisiae deletion strains, locus YOR106W, strain vam3, stronger effect = lower value 0.889 | S. cerevisiae deletion strains, locus YOR136W, strain idh2, stronger effect = lower value 0.929 | S. cerevisiae deletion strains, locus YOR265W, strain rbl2, stronger effect = lower value 0.982 | S. cerevisiae deletion strains, locus YOR270C, strain vph1, stronger effect = lower value 0.932 | S. cerevisiae deletion strains, locus YOR290C, strain snf2, stronger effect = lower value 0.903 | S. cerevisiae deletion strains, locus YOR316C, strain cot1, stronger effect = lower value 0.962 | S. cerevisiae deletion strains, locus YPL051W, strain arl3, stronger effect = lower value 0.926 | S. cerevisiae deletion strains, locus YPL078C, strain atp4, stronger effect = lower value 0.976 | S. cerevisiae deletion strains, locus YPL106C, strain sse1, stronger effect = lower value 1.01 | S. cerevisiae deletion strains, locus YPL240C, strain hsp82, stronger effect = lower value 0.977 | S. cerevisiae deletion strains, locus YPL241C, strain CIN2, stronger effect = lower value 0.96 | S. cerevisiae deletion strains, locus YPR119W, strain clb2, stronger effect = lower value 0.98 | S. cerevisiae deletion strains, locus YPR141C, strain kar3, stronger effect = lower value 0.959 | S. cerevisiae deletion strains, locus YPR167C, strain met16, stronger effect = lower value 0.947
active: S. cerevisiae deletion strains, locus YJR075W, strain HOC1, stronger effect = lower value 0.771 | S. cerevisiae deletion strains, locus YKL190W, strain CNB1, stronger effect = lower value 0.82 | S. cerevisiae deletion strains, locus YKR001C, strain vps1, stronger effect = lower value 0.754 | S. cerevisiae deletion strains, locus YLR058C, strain SHM2, stronger effect = lower value 0.86 | S. cerevisiae deletion strains, locus YLR262C, strain YPT6 (second series), stronger effect = lower value 0.807 | S. cerevisiae deletion strains, locus YLR268W, strain sec22, stronger effect = lower value 0.784 | S. cerevisiae deletion strains, locus YLR320W, strain mms22, stronger effect = lower value 0.845 | S. cerevisiae deletion strains, locus YLR330W, strain CHS5, stronger effect = lower value 0.753 | S. cerevisiae deletion strains, locus YLR418C, strain cdc73, stronger effect = lower value 0.364 | S. cerevisiae deletion strains, locus YML032C, strain rad52, stronger effect = lower value 0.86 | S. cerevisiae deletion strains, locus YMR223W, strain ubp8, stronger effect = lower value 0.841 | S. cerevisiae deletion strains, locus YMR263W, strain SAP30, stronger effect = lower value 0.848 | S. cerevisiae deletion strains, locus YNL067W, strain RPL9B, stronger effect = lower value 0.742 | S. cerevisiae deletion strains, locus YNL071W, strain lat1, stronger effect = lower value 0.748 | S. cerevisiae deletion strains, locus YNL153C, strain GIM3, stronger effect = lower value 0.826 | S. cerevisiae deletion strains, locus YNL233W, strain BNI4, stronger effect = lower value 0.685 | S. cerevisiae deletion strains, locus YNL298W, strain CLA4, stronger effect = lower value 0.898 | S. cerevisiae deletion strains, locus YNL307C, strain MCK1, stronger effect = lower value 0.166 | S. cerevisiae deletion strains, locus YOL147C, strain pex11, stronger effect = lower value 0.71 | S. cerevisiae deletion strains, locus YOR061W, strain CKA2, stronger effect = lower value 0.514 | S. cerevisiae deletion strains, locus YOR144C, strain elg1, stronger effect = lower value 0.93 | S. cerevisiae deletion strains, locus YOR184W, strain ser1, stronger effect = lower value 0.62 | S. cerevisiae deletion strains, locus YPL055C, strain LGE1, stronger effect = lower value 0.612 | S. cerevisiae deletion strains, locus YPR163C, strain tif3, stronger effect = lower value 0.626 | S. cerevisiae deletion strains, strain wtn01, stronger effect = lower value 0.801 | S. cerevisiae strains, strain wild type, stronger effect = lower value 0.83
